Sampled rows, rich in hits. Any-hit rate of the full collection: about 2.5%.
ABCB6 inh 2: human ABCB6 transporter inhibition | Q9NP58 | K562-ABCB6 porphyrin accumulation, flow cytometry, 1 h; hits give low values | fluorescence ratio to DMSO, % at 10 µM | actives 0.19% (n = 360,000) | AID 602162;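 active = fluorescence ratio to DMSO below 75%, the collection mean minus 3 SD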;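 note: signal is porphyrin accumulated inside mitochondria; 100% equals median channel fluorescence of DMSO control wells; lower ratio means ABCB6 inhibition with less porphyrin fluorescence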
Target sequence (Q9NP58 whole entry, looked up): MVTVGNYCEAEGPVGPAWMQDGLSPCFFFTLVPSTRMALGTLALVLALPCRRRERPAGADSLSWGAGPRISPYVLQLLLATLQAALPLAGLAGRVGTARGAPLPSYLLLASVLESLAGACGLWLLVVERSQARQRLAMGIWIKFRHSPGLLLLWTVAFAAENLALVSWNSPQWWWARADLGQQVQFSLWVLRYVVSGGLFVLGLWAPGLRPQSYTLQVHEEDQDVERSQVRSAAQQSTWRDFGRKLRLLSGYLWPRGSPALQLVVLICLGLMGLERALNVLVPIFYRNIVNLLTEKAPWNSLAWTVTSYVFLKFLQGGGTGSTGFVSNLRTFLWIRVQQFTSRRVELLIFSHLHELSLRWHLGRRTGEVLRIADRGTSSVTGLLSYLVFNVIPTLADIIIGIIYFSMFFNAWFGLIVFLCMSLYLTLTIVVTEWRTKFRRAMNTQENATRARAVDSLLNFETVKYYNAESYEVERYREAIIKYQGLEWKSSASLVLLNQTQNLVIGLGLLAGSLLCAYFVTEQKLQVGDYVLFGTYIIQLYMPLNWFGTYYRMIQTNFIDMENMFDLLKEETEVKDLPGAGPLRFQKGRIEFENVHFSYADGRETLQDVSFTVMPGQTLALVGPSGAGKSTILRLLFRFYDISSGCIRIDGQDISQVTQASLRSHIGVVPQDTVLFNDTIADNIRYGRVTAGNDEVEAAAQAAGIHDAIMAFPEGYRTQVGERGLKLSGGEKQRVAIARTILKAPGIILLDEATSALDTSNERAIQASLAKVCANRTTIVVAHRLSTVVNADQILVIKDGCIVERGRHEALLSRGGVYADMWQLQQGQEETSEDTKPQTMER
PG9 Ab binder: binds the HIV-1 gp120 antibody PG9; TR-FRET gp120-PG9 antibody binding; inhibition, % at 6.7 µM; actives 0.43% (n = 360,000); in the data active = inhibition above about 8.5%
Granule exo inh: blocks lytic granule exocytosis | inhibition, % at 10 µM | TALL-104 LAMP-1 surface exposure, flow cytometry; cells stimulated with thapsigargin and PMA | actives 0.66% (n = 360,000);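 active = inhibition above about 55%, limit read from the data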
rCAG binder-1: r(CAG) repeat RNA binding. TO-PRO-1 dye displacement fluorescence. inhibition, % at 3 µM. actives 1.3% (n = 370,000). AID 651821;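 active = inhibition above the plate cutoff, the mean of all test compounds on that plate plus 3 SD, cut at about 35% in these data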;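 note: 0% = DMSO alone and 100% = 100 µM mitoxantrone as full dye displacement; higher means more dye released from RNA so lower well fluorescence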
rCAG binder conf: r(CAG) RNA repeat binding, confirmation | inhibition, % at 3 µM | shares compounds with rCAG binder-1 | actives 70% (n = 4,300) | TO-PRO-1 dye displacement fluorescence;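 active = inhibition above a per-plate cutoff, the mean inhibition of sample wells plus 3 SD, cut at about 35% in these data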;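 note: loss of TO-PRO-1 fluorescence as compound displaces dye from 1x1 AA loop RNA; 0% = DMSO only wells and 100% = 100 µM mitoxantrone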
dCAG dye counter: counter-screen for rCAG RNA binders: DNA CAG dye complex inhibitors; d(CAG) DNA oligo TO-PRO-1 dye displacement, fluorescence; shares compounds with rCAG binder-1; inhibition, % at 3 µM; actives 94% (n = 4,300); AID 652068;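 active = inhibition above its plate's cutoff, the mean test-well inhibition plus 3 SD, cut at about 4.8% in these data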;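 note: 0% = DNA dye mix with DMSO and 100% = 100 µM mitoxantrone; hits displace the dye from DNA and so lower well fluorescence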
dCAG dye DR: counter-screen for rCAG binders: inhibitors of DNA CAG TO-PRO-1 complex. IC50, µM. actives 20% (n = 250). DNA CAG/GTC duplex TO-PRO-1 dye displacement fluorescence. shares compounds with rCAG binder-1; in the data active = IC50 below about 10 µM
dCAG TOPRO ctr: DNA CAG dye complex inhibition, late stage dose response; shares compounds with rCAG binder-1; d(CAG) DNA duplex TO-PRO-1 dye displacement, fluorescence; IC50, µM; actives 80% (n = 30); AID 720649
rCAG binder-2: binds r(CAG) RNA repeats in late stage dose response. shares compounds with rCAG binder-1. r(CAG) RNA TO-PRO-1 dye displacement, fluorescence. IC50, µM. actives 100% (n = 30). AID 720651
* hit, by the source's call. Unless noted, the rule behind the calls is not given here.

CC(=O)OC1CCC2(/C=N/O)C(=CCC3C4CCC(=O)C4(C)CCC32)C1 (stereo unspecified) was read as ABCB6 inh 2 106, PG9 Ab binder 1, Granule exo inh 0 and rCAG binder-1 -7.
Cc1ccc(-n2c(=S)[nH]c3ccccc3c2=O)cc1F was read as ABCB6 inh 2 94, PG9 Ab binder -1, Granule exo inh 1, rCAG binder-1 36*, rCAG binder conf 34 and dCAG dye counter 8.9*.
Screening O=c1[nH]c(=S)n(CCC2=CCCCC2)c(O)c1C=NCc1cccnc1 returned ABCB6 inh 2 98, PG9 Ab binder -1, Granule exo inh 10 and rCAG binder-1 0.
For O=C(O)CCC(=O)NCCC1=c2ccccc2=N/C1=C\c1c(O)n(Cc2ccc(F)cc2)c(=S)[nH]c1=O the results were ABCB6 inh 2 103, PG9 Ab binder -3, Granule exo inh -3, rCAG binder-1 35*, rCAG binder conf 37* and dCAG dye counter 13*.
`CC(C)c1ccc(C(c2c(O)c3ccccc3oc2=O)c2c(O)c3ccccc3oc2=O)cc1` gave ABCB6 inh 2 100, PG9 Ab binder -2, Granule exo inh 23, rCAG binder-1 94*, rCAG binder conf 95* and dCAG dye counter 82*.
For COc1ccc(C2CC(c3c(O)n(CCc4ccccc4)c(=O)[nH]c3=O)=NN2)cc1OC (stereo unspecified) the results were ABCB6 inh 2 96, PG9 Ab binder -4, Granule exo inh -2, rCAG binder-1 42*, rCAG binder conf 25 and dCAG dye counter 8.0*.
Screening CC1=Nc2ccccc2/C1=C/c1c(O)[nH]c(=O)[nH]c1=O returned ABCB6 inh 2 112, PG9 Ab binder -1, Granule exo inh -4 and rCAG binder-1 3.
CCOc1cc(C2C(C#N)=C(N)Oc3c2c(=O)oc2ccccc32)ccc1OC(=O)c1cccs1 (stereo unspecified) was read as ABCB6 inh 2 102, PG9 Ab binder 2, Granule exo inh -1, rCAG binder-1 47*, rCAG binder conf 30 and dCAG dye counter 15*.
For Cc1nc(C)c(C(=O)NN=Cc2ccc(N(CCCl)CCCl)cc2)s1 the results were ABCB6 inh 2 92, PG9 Ab binder -2, Granule exo inh -1 and rCAG binder-1 5.
Cc1ccc(/C=C2\C(=O)NC(=S)N(c3cccc(F)c3)C2=O)o1 was read as ABCB6 inh 2 99, PG9 Ab binder -2, Granule exo inh -10, rCAG binder-1 45*, rCAG binder conf 49* and dCAG dye counter 20*.
O=c1oc2ccccc2c(O)c1C(c1ccc([N+](=O)[O-])cc1)c1c(O)c2ccccc2oc1=O was read as ABCB6 inh 2 95, PG9 Ab binder 0, Granule exo inh -3, rCAG binder-1 96*, rCAG binder conf 94* and dCAG dye counter 76*.
For O=C1NCN(c2ccccc2)C12CCN(C(c1ccnc3ccccc13)c1nnnn1-c1ccc3c(c1)OCCO3)CC2 (stereo unspecified) the results were ABCB6 inh 2 96, PG9 Ab binder -2, Granule exo inh -5 and rCAG binder-1 8.
`C[C@H](NC(=O)OCc1ccccc1)C(=O)NC(Cc1ccccc1)P(=O)(Oc1ccccc1)Oc1ccccc1` (stereo partly specified) gave rCAG binder-1 4.
`CC1=CC(C)CC(C)OC(=O)CC(c2ccc(O)cc2)NC(=O)C(Cc2c(Br)[nH]c3ccccc23)N(C)C(=O)C(C)NC(=O)C(C)C1` (stereo unspecified) gave ABCB6 inh 2 87, PG9 Ab binder -1, Granule exo inh 24 and rCAG binder-1 8.
Screening CC(C)(C)NC(=O)C1CN=C(c2ccccc2)c2cc(Cl)ccc2N1C(=O)C1CCC1 (stereo unspecified) returned rCAG binder-1 3.
O=C1C(=O)c2cccc3cccc1c23 was read as ABCB6 inh 2 100, PG9 Ab binder 0, Granule exo inh 2 and rCAG binder-1 1.
CN1C(=O)/C(=C/C=C/c2ccco2)C(=O)NC1=S was read as ABCB6 inh 2 92, PG9 Ab binder 2, Granule exo inh 0, rCAG binder-1 35*, rCAG binder conf 23 and dCAG dye counter 7.8*.
For O=C1NC(=O)N(Cc2ccco2)C(=O)/C1=C/C=C/c1ccco1 the results were ABCB6 inh 2 98, PG9 Ab binder -1, Granule exo inh 9, rCAG binder-1 50*, rCAG binder conf 32 and dCAG dye counter 14*.
O=C1NC(=O)N(Cc2ccccc2)C(=O)/C1=C\C=C\c1ccco1 was read as ABCB6 inh 2 107, PG9 Ab binder -4, Granule exo inh 14, rCAG binder-1 55*, rCAG binder conf 15 and dCAG dye counter 6.5*.
`CCOc1ccc(N2C(=O)/C(=C/c3ccc(C)o3)C(=O)NC2=S)cc1` gave ABCB6 inh 2 104, PG9 Ab binder 0, Granule exo inh -7, rCAG binder-1 36*, rCAG binder conf 45* and dCAG dye counter 17*.
Cc1cccc(N2C(=O)NC(=O)/C(=C\C=C\c3ccco3)C2=O)c1 was read as ABCB6 inh 2 94, PG9 Ab binder -1, Granule exo inh 28 and rCAG binder-1 27.
Cc1ccc(N2C(=O)NC(=O)/C(=C\C=C\c3ccco3)C2=O)cc1C was read as ABCB6 inh 2 92, PG9 Ab binder -3, Granule exo inh 59*, rCAG binder-1 36*, rCAG binder conf 10 and dCAG dye counter 6.2*.
`CC1([N+](=O)[O-])COP(=O)(Nc2cccc(Br)c2)OC1` (stereo unspecified) gave ABCB6 inh 2 295, PG9 Ab binder 0, Granule exo inh 0 and rCAG binder-1 0.
Screening CC(C)=CCN1CC[C@@]2(C)c3cc(O)ccc3C[C@@H]1C2C (stereo partly specified) returned ABCB6 inh 2 93, PG9 Ab binder 3, Granule exo inh 3 and rCAG binder-1 2.
For O=C(N/N=C/c1c(O)n(CCC2=CCCCC2)c(=S)[nH]c1=O)c1ccccc1 the results were ABCB6 inh 2 94, PG9 Ab binder 1, Granule exo inh 0, rCAG binder-1 70*, rCAG binder conf 73*, dCAG dye counter 32*, dCAG dye DR inactive, dCAG TOPRO ctr 2.2* and rCAG binder-2 0.99*.
Screening COc1ccc(CCn2c(O)c(C=NCc3cccnc3)c(=O)[nH]c2=O)cc1OC returned ABCB6 inh 2 98, PG9 Ab binder 1, Granule exo inh 5 and rCAG binder-1 -9.

Screening results: PubChem BioAssay, several laboratories
